Screening results: PubChem BioAssay, several laboratories
SKN-1 block: inhibitors of C. elegans SKN-1; 360,000 compounds, 0.49% hits; C. elegans VP596 Pgst-4::GFP/RFP ratio, acrylamide-induced, 24 h; inhibition, % at 21.8 µM;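 active = interference check ratio from 0.5 to 1.5 plus GFP to RFP signal ratio inhibition reaching or exceeding a fixed threshold, cut at about 30% in these data, passing the limit was not always enough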
CHRM1 agonist: activates human CHRM1 receptor; P11229; CHO-K1 hM1, Fluo-8 calcium fluorescence, agonist mode; 0% DMSO, 100% acetylcholine EC100; activation, % at 3 µM; 360,000 compounds, 0.33% hits; AID 588814;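 active = activation above the run's mean compound activation plus 3 SD, cut at about 16% in these data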;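 note: peak over basal fluorescence ratio within a 140 s kinetic read after compound addition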
Target sequence (P11229 whole entry, looked up): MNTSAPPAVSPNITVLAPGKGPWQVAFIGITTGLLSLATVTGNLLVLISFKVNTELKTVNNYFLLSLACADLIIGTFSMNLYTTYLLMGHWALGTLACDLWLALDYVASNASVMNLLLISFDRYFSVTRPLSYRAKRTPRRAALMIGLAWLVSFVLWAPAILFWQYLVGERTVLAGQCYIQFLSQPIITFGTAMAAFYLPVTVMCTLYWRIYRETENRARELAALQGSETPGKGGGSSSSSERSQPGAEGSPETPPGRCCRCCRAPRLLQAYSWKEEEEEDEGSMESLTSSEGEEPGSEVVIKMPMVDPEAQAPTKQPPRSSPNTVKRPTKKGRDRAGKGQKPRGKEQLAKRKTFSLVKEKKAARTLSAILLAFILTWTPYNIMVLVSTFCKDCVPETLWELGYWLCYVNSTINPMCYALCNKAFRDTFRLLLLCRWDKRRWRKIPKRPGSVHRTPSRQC
M1 antag: blocks human M1 muscarinic receptor; P11229; CHO-K1 hM1, Fluo-8 calcium fluorescence, ACh EC80 antagonist; inhibition, % at 3 µM; 360,000 compounds, 1.3% hits; AID 588852;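 active = percent inhibition above its own plate's cutoff, namely the mean of that plate's compound wells plus 3 SD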;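 note: peak over basal fluorescence ratio during 140 s after agonist addition; 0% = ACh EC80 plus DMSO and 100% = DMSO alone without agonist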
Myeloid diff 2: myeloid differentiation induction; 360,000 compounds, 1% hits; ER-HoxA9 myeloid progenitors, lysozyme-GFP differentiation, flow cytometry; calls only at 10 µM;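 active = normalized GFP-positive differentiation at or above the plate's own cutoff, the solvent-only control mean plus 3 SD; inconclusive = no clear call, values can overlap the other calls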;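 note: cells exposed to compound for four days before flow analysis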
ATG4B inhibitor: inhibitors of human ATG4B cysteine protease. inhibition, % at 8.33 µM. 340,000 compounds, 0.51% hits. Q9Y4P1. ATG4B cleavage of LC3-PLA2, NBD-HPC fluorescence, 1 h. AID 504462; in the data active = inhibition above about 40%
CHRM1 PAM: potentiates human M1 receptor response to acetylcholine; activation, % at 3 µM; P11229; 360,000 compounds, 0.088% hits; CHO-K1 hM1, Fluo-8 calcium fluorescence, ACh EC20; 0% = ACh EC20, 100% = maximal ACh; in the data active = activation above about 19%, passing the limit was not always enough
* = called active by the depositor; i = inactive; ? = inconclusive; / = no result given; + = active, no number. This is a sample that favours compounds with a hit; in the whole collection about 3.5% have one here.

SMILES	SKN-1 block	CHRM1 agonist	M1 antag	Myeloid diff 2	ATG4B inhibitor	CHRM1 PAM
O=C(NCCC1=CCCCC1)C(=O)NCCc1ccc(Cl)cc1	8	-4	0	i	5	2
COc1ccc(-c2cc(C(F)F)n3ncc(C(=O)N4CCCCC4)c3n2)cc1	16	-4	-6	i	-23	1
CCCC1=[N+](CC(C)=O)CCn2c(C)ccc21	4	-5	-9	i	1	5
CC(NC(=O)c1ccc([N+](=O)[O-])o1)C12CC3CC(CC(C3)C1)C2 (stereo not drawn)	0	-7	-1	+	2	0
CCCCCCCCCCn1c2c(c(=N)c3c1CCC3)CCC2	33	-1	35*	?	19	-12
CCN(C(=O)CSc1nnc(-c2ccco2)n1Cc1ccccc1)C1CCS(=O)(=O)C1 (stereo not drawn)	-17	-4	-22	i	0	27*
CCOC(=O)C(CSCC(=O)c1ccc(Cl)cc1Cl)NC(=O)OC(C)(C)C (stereo not drawn)	36*	-5	-13	i	-12	0
O=C(/C=C/Nc1ccc(F)c(Cl)c1)c1ccco1	75*	-1	-17	i	3	9
C[C@@H]1CN([C@H](C)CO)S(=O)(=O)c2ccc(C#Cc3ccccc3F)cc2O[C@H]1CN(C)C(=O)c1ccc2c(c1)OCO2	-1	5	27*	i	/	-11
CC(=O)Nc1ccc(S(=O)(=O)NCCN2CCNC2=O)cc1Cl	-4	-2	-12	i	-8	4
CNCCC1Sc2ccccc2Oc2ccccc21 (stereo not drawn)	-2	-14	-7	i	12	-7
CCN(CC)CCNC(=O)c1ccc(NC(=O)COc2ccc3c(c2)CCC3)cc1	7	-7	45*	i	-3	-26
CC(C)N(C)S(=O)(=O)c1ccc(NC(=O)CSC(=S)N2CCCC2)cc1	0	-2	4	i	-2	-1
O=C(Nc1ccc(Oc2cccc(C(F)(F)F)c2)nc1)c1ccco1	-11	3	-2	i	5	0
CC(C)(C)OC(=O)NCCCCCNC(=O)c1nc[nH]c1C(=O)NCc1ccc(CNC(=O)OC(C)(C)C)cc1	2	6	68*	i	-8	-30
CCOc1ccc(-n2nc3c(=O)n(CCN4CCCCC4)nc(C)c3c2C)cc1	8	-11	31*	i	-5	-25
CCc1nn(C(C)C(=O)NCCN2CCCCCC2)c(=O)c2cc3occc3n12 (stereo not drawn)	-2	-5	38*	i	3	-22
COc1ccc(/C=c2\s/c(=C/C(=O)c3ccc(C)cc3)[nH]c2=O)c(OC)c1	-14	1	-1	+	-1	2
CCOc1ccc(-c2c(C(=O)N/N=C/c3ccco3)nnn2-c2nonc2N)cc1	29	18*	2	i	-8	-5
Cc1nn(C(C)C)c(C)c1CN1CCCC(C(=O)c2cccc(OC(C)C)c2)C1 (stereo not drawn)	-9	-10	37*	i	6	-29
COc1cc(C(=O)Oc2cccc(Nc3ncnc4ccccc34)c2)cc(OC)c1OC	25	0	41*	/	10	-20
Cc1cccc(OCC(=O)Nc2ccc3c4c(cccc24)CC3)c1C	7	-5	-6	i	-9	10
O=C1N[C@H]2CC=C[C@H]2Nc2ccccc21	6	-1	-21	+	-1	11
COC(=O)Nc1ccc(S(=O)(=O)N2CCC(C(=O)NC3CCCCC3)CC2)cc1	-2	-4	-3	+	-12	7
Nc1ncnc2c1ncn2[C@@H]1O[C@H](CNCC#Cc2ccccc2)[C@@H](O)[C@H]1O	-5	-2	-1	+	/	8
SMILES	SKN-1 block	CHRM1 agonist	M1 antag	Myeloid diff 2	ATG4B inhibitor	CHRM1 PAM
CC[C@@H]1C(c2ccccc2)=NN(c2ccccc2)[C@H]1C(=O)N1CCOC1=O	4	-3	-8	+	11	3
CSc1cc(-c2ccncc2)nc(-c2ccc(Cl)cc2)c1	11	-6	-14	i	-12	2
Cc1cc(=O)[nH]c(NCCO)n1	8	-5	4	i	-9	-6
CC(C)N(C(=O)CSc1nnnn1-c1ccc2c(c1)OCO2)C(C)C	-12	-8	7	i	6	0
Cc1cc(OCC(=O)Nc2ccc(N3CCCC3)cc2)cc(C)c1Cl	23	-5	58*	i	16	-22
CC(=O)c1ccc(NC(=O)c2cc(CC(C)C)nc3ccccc23)cc1	15	-2	-11	i	-12	12
COc1ccccc1NC(=O)C(C)OC(=O)C1CCN(S(=O)(=O)c2ccccc2C(F)(F)F)CC1 (stereo not drawn)	5	-3	20	i	3	-5
O=C(CSc1nnc(CNc2ccc(F)cc2)n1Cc1ccco1)NC1CC1	46*	-2	-25	i	9	5
COc1ccc(CN(CCNC(=O)CCCCC(=O)NCCN(Cc2ccc(OC)cc2)C(C)C)C(C)C)cc1	-6	-7	73*	i	-3	-26
CCOC(=O)c1ccc(NC(=O)Nc2ccc(F)cc2)cc1	0	10	21*	i	-13	-15
O=C(O)Cc1sc(=O)[nH]c1O	18	1	16	i	-3	-8
CC1(C)OC(=O)N(CC(=O)Nc2ccccc2)C1(C)O (stereo not drawn)	12	-5	-5	i	-10	13
COCCn1c(SCC(=O)Nc2cc(C)cc(C)c2)nnc1C(C)C	-36	-2	-10	i	-6	10
CCOC(=O)N1CCC(NCCNC(=O)c2ccccc2)CC1	5	53*	48*	i	-8	-14
O=C(CSc1nnc(CN2CCOCC2)n1-c1ccc(Cl)cc1)N1CCc2ccccc21	42*	-5	-9	i	5	12
N#CC1(NC(=O)COC(=O)c2cc(O)c3ccccc3c2O)CCCCC1	10	2	2	+	-4	7
COc1ccc(CN2CCC[C@]3(N[C@H](c4ccc(OC)cc4)[C@@H]4C(=O)N(Cc5ccccc5)C(=O)[C@@H]43)C2=O)cc1	6	-6	-10	i	/	-4
Cc1nnc(SCC(=O)NCc2ccc(F)cc2)[nH]c1=O	7	-5	-5	i	0	6
COC(=O)C(C(=O)OC)c1ccccc1NS(=O)(=O)c1c(C)cc(C)cc1C	5	/	/	i	/	/
CCN(CC)c1ccc(/C=C2/SC(=O)N(C(C)C)C2=O)o1	23	2	20	+	-5	0
Cn1c(=O)c(N)c2c3c(c(Br)ccc31)C(=O)c1ccccc1-2	-73	16*	13	i	-12	-2
Cc1ccc(SC[C@H](c2ccccc2)N2CCN(C)CCC2=O)cc1	11	-13	33*	i	-8	-28
